Assay results taken from ChEMBL document CHEMBL4513216, “Probing the Open Global Health Chemical Diversity Library for Multistage-Active Starting Points for Next-Generation Antimalarials” (ACS Infect Dis, 2020).
Screen size: about 68,000 compounds; about 2,700 (4%) showed an effect of 50% or more. Only a selection was taken, and strong results are over-represented in it overall.

Test system: Plasmodium berghei
Assay: Screen against P. berghei liver stage (PbLuc), transformed with Luciferase, at 2uM
Assay type: functional, HepG2
Details: tested at 2 uM

Compound | INHIBITION [%]
Cc1ccccc1C(=O)NC1CCN(c2cnn(C)c2)C1=O (configuration not stated) | 52.08
O=C(c1ccoc1)N1CCC2(C1)CN(c1ncccn1)C2 | 25.43
CNC(=O)c1sccc1N(C)S(=O)(=O)c1ccc(Cl)cc1 | 1.37
Cc1ncnc2c1CCN(CC1CCOC1)CC2 (configuration not stated) | 8.73
COCc1nn(C(C)C)c2c1CCN(Cc1ccoc1)C2 | 6.35
CC(=O)N[C@H]1C[C@@H](c2nc(-c3ccc4c(c3)OCO4)no2)N(C)C1 | 57.31
Cc1noc(C(C)N2CCN(c3ncnc4ccccc34)CC2)n1 (configuration not stated) | 4.34
O=C(Cc1cccc(F)c1)NCCNCC1CNc2ccnn2C1 (configuration not stated) | -7.45
CC(C)c1nn(C)c(Cl)c1CNCc1ccc2c(c1)OCO2 | 35.65
CCc1nc(CN2CCN(C(=O)c3cc(C)no3)CC2)cs1 | 36.73
CC(C)CN1CC[C@@H]2[C@H](CC1)N(C(=O)c1ccccc1)CCS2(=O)=O | -1.31
COc1ccc(C[C@H]2CN(C(=O)c3cc(C)no3)CC[C@H]2OC)cc1 | 51.26
Cc1cccc2c1cnn2CCCNC(=O)c1cnn(C)c1 | 2.66
CC(C)Cn1cncc1CNC1CCSC1 (configuration not stated) | -18.33
Cc1noc(C)c1CC(=O)N1CCCN(Cc2cscn2)CC1 | 25.74
Cc1nc(-c2cccnc2)ncc1C(=O)N1CCCCC(N)C1 (configuration not stated) | 6.22
Cc1cnc(NCc2ccncc2)nc1-c1cnn(C)c1 | 72.34
O=c1n(Cc2ncccn2)nc(C2CCNCC2)n1-c1ccccc1 | -0.59
CCNC(=O)CN1CCc2c(Br)ccc(F)c2C1 | -25.78
CCOC(=O)CCNC(=O)N1CCOC(Cc2cccc(OC)c2)C1 (configuration not stated) | 25.37
COc1cccc(C(=O)N2CCOCC2CN(C)C)c1OC (configuration not stated) | 31.55
CCc1nc(CN2CCCC2c2c(C)nn(C)c2OC)no1 (configuration not stated) | 23.94
Cc1cc(CN2CCCC(Cn3cncn3)C2)on1 (configuration not stated) | 59.54
CCCNC(=O)C(C)Oc1ccc(F)cc1 (configuration not stated) | 23.68
CCC[C@@H]1CN(c2ncnc3sccc23)C[C@H]1NS(C)(=O)=O | 46.58
CN(Cc1ccc(F)cc1)C(=O)Cn1nc(-c2ccc(F)cc2)oc1=O | -10.54

Compound | INHIBITION [%]
CN1CCC2(CCN(c3ncc(F)cn3)CC2)C1=O | 34.19
CO[C@H]1CN(C(=O)c2cn3cc(C)ccc3n2)CC[C@@]12CCCO2 | 80.88
O=C(Nc1ccccc1)NC1CCN(C2CCOC2)CC1 (configuration not stated) | -22.24
Cc1cccc(NC(=O)C2CCCN2C(=O)c2ccco2)c1C (configuration not stated) | 58.53
O=C(C1CC1)N1CCC2(COCc3cnc(N4CCOCC4)nc32)C1 (configuration not stated) | 29.95
O=S(=O)(NCC1(c2cccs2)CCCC1)c1cccnc1 | 58.53
CN(Cc1ccccn1)C1CC2(CCN(Cc3ccccn3)CC2)C1 | 34.48
CS(=O)(=O)Cc1ccc(CNC(=O)N2CCC(C(N)=O)C2)cc1 (configuration not stated) | 31
CCN(CCNC(=O)Nc1nnc(C)s1)C(=O)OC(C)(C)C | 57.98
COC(=O)[C@@H]1Cc2ncn(C)c2CN1S(=O)(=O)c1ccc(C)cc1 | 6.24
Cn1c(=O)[nH]c(=O)c2c1nc1n2CC(c2ccc(Cl)cc2)O1 (configuration not stated) | 13.01
Cn1cnc(-c2ccc(F)cc2)c1NC(=O)CCNC(=O)C(C)(C)C | 37.66
Cc1cccc(CN2CC3(CCN(Cc4ccoc4)CC3)OCC2=O)n1 | 11.99
Cn1c(C(F)(F)F)nn(CCNC(=O)CSCc2ccccc2)c1=O | -30.06
Cc1noc(C(C)C)c1C(=O)NCc1ccc(N(C)C)c(F)c1 | -9.17
CC(=O)NC(C(=O)N(C)Cc1nnc2n1CCC2)C(C)C (configuration not stated) | -63.33
COC1CCN(C(=O)c2ccccc2NCc2cccnc2)CC1 | 54.77
COc1ccc(C2=CCN(C(=O)C3CCCN(C(C)=O)C3)CC2)cc1 (configuration not stated) | 68.24
Cc1nnc(CN(C)CCCOc2cccc(Cl)c2)o1 | -33.74
Cc1cc(CN(C)C(=O)NC2CCN(Cc3ccccn3)CC2)no1 | -7.82
COc1cccn(CC(=O)N(C)CCCOc2c(C)cccc2C)c1=O | -30.49
CC(NC(=O)NCC1(c2ccc(F)cc2)CC1)c1nncn1C (configuration not stated) | -7.13
COc1cc(O)ccc1CN1CCN(C2CCc3ccccc3C2)CC1 (configuration not stated) | 31.9
Cc1cncc(C(=O)N2CCO[C@H]3[C@H](Oc4ccccn4)CC[C@@H]32)c1 | 28.88
Cc1ccc(N2CC[C@H]3O[C@@H](C(=O)N4CCCO4)CC[C@H]32)nn1 | -28.58
CC(NC(=O)Nc1ccc(-n2cncn2)cc1)C(=O)NC(C)(C)C (configuration not stated) | 12.01
